# Source: PubChem BioAssay (NCATS)
# Inconclusive results are not listed. Where a call stands in place of a potency, no number is given. Activity calls are given as the source filed them. The call rests on the fitted dose curve; in most records, active means well fitted curve in the direction sought with a large enough effect; inconclusive means small, poorly fitted or top-dose-only effect, or another doubt; inactive means no such curve, though single readings can be large; an effect the other way counts as inactive or inconclusive.
# Legend:
# [1] = target: Aldehyde dehydrogenase, mitochondrial (Homo sapiens) (UniProt P05091); test: qHTS for Inhibitors of the Aldehyde Dehydrogenase Family (ALDH2) Primary screen (AID 2061308); further: nearly all actives have a fitted effect of over 55% in size
# [2] = target: Retinaldehyde dehydrogenase 3 (Homo sapiens) (UniProt P47895); test: qHTS for Inhibitors of the Aldehyde Dehydrogenase Family (ALDH1A3) Primary screen (AID 2061315)
Compound,Potency [1],Potency [2]
CCC(=O)NC(c1cc(Cl)c2cccnc2c1O)C(C)C (stereo not given),inactive,inactive
O=S(=O)(Nc1nc(-c2ccccc2C(F)(F)F)nc2ccccc12)c1ccc(Br)cc1,inactive,inactive
c1nc(NCC2CCCO2)c2ccc(-c3ccc4c(c3)OCO4)cc2n1 (stereo not given),inactive,inactive
Cc1cc(C)n2ncc(C(=O)NCc3ccco3)c2n1,inactive,inactive
COc1cc2c(NC3CCN(C(C)C)CC3)nc(N3CCC(F)(F)CC3)nc2cc1OCCCN1CCCC1,inactive,inactive
CC1=C[C@@H]2[C@H]3[C@@H]4O[C@@](C)(CC[C@H]4O)[C@H]3CC(=O)[C@]23C(=O)N[C@@H](CC(C)C)[C@@H]3[C@@H]1C,inactive,inactive
O=C(Nc1ccc(Cl)c(Cl)c1)Nc1nc(-c2ccncc2)cs1,inactive,inactive
O=S(=O)(Nc1ccccc1F)c1ccc(O)c2ncccc12,inactive,inactive
Fc1ccccc1-c1nnc2n1N=C(c1ccc(OC(F)F)c(OCC3CC3)c1)CS2,inactive,inactive
FC(F)(F)c1ccccc1-c1nc(NCc2cccc(Cl)c2)c2ccccc2n1,inactive,inactive
O=C(Nc1ccc2ccccc2c1)Nc1nnc(-c2ccccc2Cl)s1,inactive,inactive
CCC(=O)NC(c1ccco1)c1cc([N+](=O)[O-])c2cccnc2c1O (stereo not given),inactive,inactive
CC(=O)c1cc2c(s1)c1cnn(Cc3ccccc3F)c(=O)c1n2C,inactive,inactive
O=C(OCC#CCSc1nnc(-c2ccc3ccccc3c2)o1)c1ccsc1,inactive,inactive
Cc1cc(-c2nnc3n2CCCCC3)c(C)n1-c1ccc(C(F)(F)F)cc1,inactive,inactive
